Experimental findings from PubChem BioAssay (NCATS) are described below.

The target of assay [1] is Lysosomal acid glucosylceramidase (Homo sapiens) (UniProt P04062). Briefly: Glucocerebrosidase-p2 (AID 348; in the data active = potency below about 10 µM; also: potency is read from the fitted curve at half-maximal effect). The note with it: purified GBA, blue fluorogenic substrate, 40 min. An outline of the steps: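 Compounds titrated from 0.6 nM upwards against 0.2 nM enzyme in pH 5.9 citric acid/KH2PO4, taurocholate, tween-20; blue fluorogenic substrate 80 uM, 40 min room temperature, stopped and read Ex 365/Em 440 for AC50.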
Lysosomal acid glucosylceramidase (Homo sapiens), sequence (P04062 whole entry, looked up): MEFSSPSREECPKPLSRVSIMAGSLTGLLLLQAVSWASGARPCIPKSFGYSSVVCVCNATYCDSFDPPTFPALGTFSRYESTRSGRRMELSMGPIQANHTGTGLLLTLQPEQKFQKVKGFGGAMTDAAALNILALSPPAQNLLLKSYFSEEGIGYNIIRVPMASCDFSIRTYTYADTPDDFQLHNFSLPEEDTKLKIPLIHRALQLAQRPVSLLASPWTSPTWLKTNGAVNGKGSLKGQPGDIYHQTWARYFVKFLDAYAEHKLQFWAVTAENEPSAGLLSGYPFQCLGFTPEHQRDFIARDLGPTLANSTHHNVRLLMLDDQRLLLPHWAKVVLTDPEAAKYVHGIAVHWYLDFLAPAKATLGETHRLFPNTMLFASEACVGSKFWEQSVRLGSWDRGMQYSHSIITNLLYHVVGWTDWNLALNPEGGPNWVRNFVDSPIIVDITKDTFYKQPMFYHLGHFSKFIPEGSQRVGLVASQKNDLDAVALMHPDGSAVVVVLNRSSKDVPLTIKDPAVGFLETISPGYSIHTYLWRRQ

A short description of assay [2]: AP1 Signaling Pathway (AID 357).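 Also: ME-180 reporter cells stimulated with EGF at its EC50 level; % is scaled to controls: 0 for no effect and ±100 for the full control effect.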 The note with it: ME-180 AP-1-bla reporter, EGF-induced, beta-lactamase ratio, 5 h; at 7.69 µM (top of the series) unless noted. An outline of the steps:
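AP-1-bla ME-180 cells, Opti-MEM + 0.5% dialyzed FBS, plated overnight 37 °C. Cpd titration + EC50 EGF, 5 h 37 °C. CCF4 2.5 h RT; ex 405, em 460/530 ratio → %activity, AC50.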

Assay [3] concerns the target Cytochrome P450 1A2 (Homo sapiens) (UniProt P05177). Briefly: p450-cyp1a2 (AID 410; calls by dose curve; also: potency is read from the fitted curve at half-maximal effect). The note with it: recombinant CYP1A2, luciferin-ME demethylation, luminescence; series mostly up to 57 µM. The method, boiled down:
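Inhibition was calculated relative to 57 uM furafylline (full inhibition). The reaction used human CYP1A2 at 20nM with Luciferin-ME at its Km, 100uM, driven by an NADPH-regenerating system for 60 min at room temperature.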

Assay [4] is described as follows: NFAT Signaling Pathway (AID 444).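 Also: carbachol stimulus at about its EC50 of 1 µM final; % is scaled to controls: 0 for no effect and ±100 for the full control effect.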 The note with it: Jurkat NFAT-bla M1, carbachol, beta-lactamase ratio, 5 h; at 7.69 µM (top of the series) unless noted. An outline of the steps:
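Jurkat cells carrying an NFAT-driven β-lactamase reporter and co-transfected muscarinic M1 receptor were treated with compound plus carbachol (1 uM final, an EC50 level) for 5 h at 37 °C. CCF4 loading followed for 1 h at RT; 460/530 nm ratio gave %activity.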

Assay [5] in a line: Stat Signaling Pathway (AID 446).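 Also: ME-180 cervical cancer cells given 40 pM IL-6 alongside compound; SIE-controlled beta-lactamase reporter measured as 460/530 nm FRET emission ratio; % is scaled to controls: 0 for no effect and ±100 for the full control effect.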 As to conditions: ME-180 SIE beta-lactamase reporter, IL-6 stimulated, 5 h; at 7.69 µM (top of the series) unless noted. The method, boiled down: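 Reporter line: ME-180 cervical carcinoma, SIE-beta-lactamase. Treatment: compound with 40 pM IL-6, 5 hrs, 37 C, in low-serum OPTI-MEM with 10 mM HEPES pH 7.3. Detection: 460/530 nm fluorescence.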

For assay [6], the target named is Glucocorticoid receptor (Homo sapiens) (UniProt P04150). Briefly: GR-EFC Redistribution (AID 451; calls by dose curve; also: potency is read from the fitted curve at half-maximal effect). The note with it: CHO-K1 GR-EFC translocation, beta-gal luminescence, 2 h. The method, boiled down:
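CHO-K1 cells stably expressing nuclear-localized β-gal enzyme acceptor and GR fused C-terminally to the enzyme donor fragment; ligand-driven nuclear translocation restores β-gal by complementation. Compounds titrated up to 46 uM final, 2 h at 37 °C; luminescence read.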

The target in assay [7] is Mitogen-activated protein kinase 10 (Mus musculus) (UniProt Q61831). Briefly: JNK3 AlphaScreen Assay (AID 530).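 Also: kinase came from lysate of stimulated human HepG2 cells; % is scaled to controls: 0 for no effect and ±100 for the full control effect.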 As to conditions: JNK3 lysate, c-Jun phosphorylation; series mostly up to 57.1 µM. The method, boiled down: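 JNK3 came from HepG2 lysates pre-activated with IL-1beta and TNF-alpha and phosphorylated biotinylated GST-cJun (1-79) at 10 uM ATP, pH 7.6, room temperature. Compounds were titrated. AlphaScreen signal used anti-phospho-cJun (Ser73) antibody.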
On the technique in general: Bead proximity is the source of the signal in Alpha formats.

Assay [8] has as its target 3',5'-cyclic-AMP phosphodiesterase 4B (Homo sapiens) (UniProt Q07343). Nature of the assay: qHTS Assay for Inhibitors of PDE-IV (AID 607; active = well fitted activation curve with a large enough effect in the main read-out, with a control signal flat, not every such curve was filed as active; also: % of control where 0% means no effect). As to conditions: HEK293 ACTOne CNG channel cells, membrane potential fluorescence; series mostly up to 22.9 µM. An outline of the steps: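 Cell-based read-out of cAMP via a modified cyclic nucleotide-gated channel and membrane potential dye (535/590 nm) in HEK293 cells expressing PDE4 endogenously. Compounds tested up to 22.9 uM final; 100 uM RO 20-1724 reference.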
(In general: qHTS replaces the single test concentration by a dilution series.)

Assay [9] has as its target Cytochrome P450 3A4 (Homo sapiens) (UniProt P08684). Nature of the assay: qHTS Assay for Activators of Cytochrome P450 3A4 (AID 885; active = well fitted curve in the direction sought with a large enough effect; an effect the other way counts as inactive or inconclusive; also: nearly all actives have a fitted effect of over 65% in size; also: potency is read from the fitted curve at half-maximal effect). As to conditions: recombinant CYP3A4, Luciferin-PPXE luminescence, 60 min; series mostly up to 57.1 µM. The method, boiled down: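 Signal was normalized against complete inhibition by 57 uM ketoconazole. The reaction used 20nM CYP3A4 with 25uM Luciferin-PPXE, 10-min compound preincubation and a 60-min NADPH-supported step at RT.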

The nature of assay [10]: qHTS Assay for Lipid Storage Modulators (AID 1519; calls by dose curve). As to conditions: Drosophila S3 cells, BODIPY lipid droplet/cell ratio, laser cytometry, cells loaded with oleic acid; for activity change, negative = inhibition: at 57.5 µM (top of the series). The method, boiled down: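 Cells seeded at 5,000 per well were treated with compounds over a concentration series and loaded with oleic acid (400 uM, as added). Lipid droplet fluorescence (488 nm excitation, 500-530 nm channel) was read by laser-scanning cytometry and normalized to 20 uM Triacsin C.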

The nature of assay [11]: Primary qHTS for small molecule stabilizers of the endoplasmic reticulum resident proteome: Secreted ER Calcium Modulated Protein (SERCaMP) assay (AID 1508630; active = well fitted curve in the direction sought with a large enough effect; an effect the other way counts as inactive or inconclusive; also: % is scaled to controls: 0 for no effect and ±100 for the full control effect). As to conditions: SH-SY5Y GLuc-SERCaMP (Gaussia luciferase released on ER calcium loss) secretion, thapsigargin, luminescence; series mostly up to 38.4 µM. An outline of the steps:
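GLuc-SERCaMP-expressing SH-SY5Y cells, pretreated 16 h with compound, are challenged with thapsigargin to empty ER calcium stores; after 4 h, coelenterazine is added directly to the medium and luminescence is imaged.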

Assay [12] addresses Cytochrome P450 3A4 (Homo sapiens) (UniProt P08684). Briefly: qHTS Assay for Inhibitors and Substrates of Cytochrome P450 3A4 (AID 884; active = well fitted curve in the direction sought with a large enough effect; an effect the other way counts as inactive or inconclusive; also: nearly all actives have a fitted effect of over 50% in size; also: potency is read from the fitted curve at half-maximal effect). As to conditions: recombinant CYP3A4, Luciferin-PPXE luminescence; series mostly up to 57.1 µM. The method, boiled down: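 20 nM human CYP3A4 with 25 uM Luciferin-PPXE (at KM) in 200 mM KPO4, preincubated 10 min with compound; NADPH regeneration started a 60 min RT reaction. Luciferin detected by luminescence, normalized to 57 uM ketoconazole as full inhibition.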

The target in assay [13] is Cytochrome P450 2D6 (Homo sapiens) (UniProt P10635). Nature of the assay: qHTS Assay for Inhibitors and Substrates of Cytochrome P450 2D6 (AID 891; active = well fitted curve in the direction sought with a large enough effect; an effect the other way counts as inactive or inconclusive; also: potency is read from the fitted curve at half-maximal effect; nearly all actives have a fitted effect of over 60% in size). The note with it: recombinant CYP2D6, luciferin-ME EGE luminescence; series mostly up to 57.1 µM. The method, boiled down:
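Human CYP2D6 (5 nM) with 30 uM Luciferin-ME EGE (at Km) in 100 mM KPO4, compound preincubated 10 min, then NADPH regeneration system for 60 min at room temperature. Luciferin read by luminescence; normalized to 1.43 uM quinidine.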

[14] abbreviates: measured here: cell count channel max response.
Setting [15] is: measured here: lipid channel max response.

SMILES strings stand for the structures. Inconclusive results are not listed. Activity calls are given as the source filed them. Unless noted, calls follow the shape of the dose curve; as a rule, active = well fitted curve in either direction with a large enough effect (not every such curve was filed as active); inconclusive = small, poorly fitted or top-dose-only effect, or another doubt; inactive = flat fitted curve, though single readings scatter.

Cytochrome P450 1A2 (Homo sapiens), sequence (P05177 whole entry, looked up): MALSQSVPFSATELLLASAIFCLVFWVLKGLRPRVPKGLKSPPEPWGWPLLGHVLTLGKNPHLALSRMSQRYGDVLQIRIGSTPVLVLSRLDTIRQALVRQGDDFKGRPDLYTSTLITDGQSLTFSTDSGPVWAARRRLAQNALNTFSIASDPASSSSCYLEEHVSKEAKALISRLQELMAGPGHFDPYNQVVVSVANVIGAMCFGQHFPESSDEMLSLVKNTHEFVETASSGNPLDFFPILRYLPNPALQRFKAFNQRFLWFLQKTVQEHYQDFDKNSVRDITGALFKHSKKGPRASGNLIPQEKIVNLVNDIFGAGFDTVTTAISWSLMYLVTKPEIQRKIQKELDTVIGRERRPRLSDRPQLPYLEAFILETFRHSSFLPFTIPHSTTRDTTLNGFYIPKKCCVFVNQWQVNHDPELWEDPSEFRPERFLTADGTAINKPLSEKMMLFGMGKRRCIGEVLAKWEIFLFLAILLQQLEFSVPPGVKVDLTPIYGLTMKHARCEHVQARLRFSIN
Glucocorticoid receptor (Homo sapiens), sequence (P04150 whole entry, looked up, the tested form may be a part): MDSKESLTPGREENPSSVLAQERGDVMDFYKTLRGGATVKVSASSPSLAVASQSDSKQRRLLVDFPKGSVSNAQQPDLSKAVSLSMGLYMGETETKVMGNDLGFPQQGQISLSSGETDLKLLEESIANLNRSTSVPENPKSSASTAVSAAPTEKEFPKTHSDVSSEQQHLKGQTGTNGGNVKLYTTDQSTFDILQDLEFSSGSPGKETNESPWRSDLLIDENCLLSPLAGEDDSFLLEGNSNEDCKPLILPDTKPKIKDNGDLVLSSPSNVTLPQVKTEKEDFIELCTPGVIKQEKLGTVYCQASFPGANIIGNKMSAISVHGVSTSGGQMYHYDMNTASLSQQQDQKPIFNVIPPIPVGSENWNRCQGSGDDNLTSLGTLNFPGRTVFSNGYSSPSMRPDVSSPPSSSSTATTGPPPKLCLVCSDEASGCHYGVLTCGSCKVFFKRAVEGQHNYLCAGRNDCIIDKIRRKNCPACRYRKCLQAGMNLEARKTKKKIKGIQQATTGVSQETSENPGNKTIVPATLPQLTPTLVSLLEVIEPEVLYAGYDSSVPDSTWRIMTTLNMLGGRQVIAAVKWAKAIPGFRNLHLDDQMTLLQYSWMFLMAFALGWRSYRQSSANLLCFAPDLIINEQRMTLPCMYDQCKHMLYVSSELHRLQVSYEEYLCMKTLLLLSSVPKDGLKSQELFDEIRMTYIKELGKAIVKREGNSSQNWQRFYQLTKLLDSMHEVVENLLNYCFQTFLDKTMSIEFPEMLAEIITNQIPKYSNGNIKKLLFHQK
3',5'-cyclic-AMP phosphodiesterase 4B (Homo sapiens), sequence (Q07343 whole entry, looked up): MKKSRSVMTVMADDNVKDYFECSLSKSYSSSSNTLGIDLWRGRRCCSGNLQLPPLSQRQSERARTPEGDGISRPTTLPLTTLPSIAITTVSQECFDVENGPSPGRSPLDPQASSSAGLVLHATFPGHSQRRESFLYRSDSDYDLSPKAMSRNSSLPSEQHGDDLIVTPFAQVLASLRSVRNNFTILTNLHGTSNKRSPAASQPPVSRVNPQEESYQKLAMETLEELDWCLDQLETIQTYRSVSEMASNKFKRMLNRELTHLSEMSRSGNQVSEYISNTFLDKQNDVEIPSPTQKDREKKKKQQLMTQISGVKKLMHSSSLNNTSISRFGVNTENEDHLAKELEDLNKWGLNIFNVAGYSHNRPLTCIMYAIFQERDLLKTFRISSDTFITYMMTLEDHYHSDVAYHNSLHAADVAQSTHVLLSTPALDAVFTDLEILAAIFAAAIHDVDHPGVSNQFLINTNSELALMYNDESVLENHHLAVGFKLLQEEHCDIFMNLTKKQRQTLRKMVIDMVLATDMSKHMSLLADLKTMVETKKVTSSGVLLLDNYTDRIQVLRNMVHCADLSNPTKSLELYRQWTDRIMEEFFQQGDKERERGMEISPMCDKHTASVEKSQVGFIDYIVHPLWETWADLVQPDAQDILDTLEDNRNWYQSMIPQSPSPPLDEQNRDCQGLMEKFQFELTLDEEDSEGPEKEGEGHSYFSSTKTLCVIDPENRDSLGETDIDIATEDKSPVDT
Cytochrome P450 3A4 (Homo sapiens), sequence (P08684 whole entry, looked up): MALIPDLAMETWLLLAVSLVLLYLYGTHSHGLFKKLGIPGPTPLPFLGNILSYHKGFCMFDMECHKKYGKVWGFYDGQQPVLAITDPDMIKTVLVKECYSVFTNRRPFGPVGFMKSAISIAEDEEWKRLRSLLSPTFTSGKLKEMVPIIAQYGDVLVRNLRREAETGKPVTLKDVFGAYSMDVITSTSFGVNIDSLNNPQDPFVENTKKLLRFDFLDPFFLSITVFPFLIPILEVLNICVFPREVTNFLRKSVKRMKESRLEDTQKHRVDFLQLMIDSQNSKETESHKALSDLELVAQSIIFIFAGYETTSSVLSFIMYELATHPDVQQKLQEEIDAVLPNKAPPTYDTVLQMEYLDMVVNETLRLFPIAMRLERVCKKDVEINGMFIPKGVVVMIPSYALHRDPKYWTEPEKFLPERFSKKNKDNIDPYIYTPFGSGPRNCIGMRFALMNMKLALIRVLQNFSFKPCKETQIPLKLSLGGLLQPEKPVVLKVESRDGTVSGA
Cytochrome P450 2D6 (Homo sapiens), sequence (P10635 whole entry, looked up): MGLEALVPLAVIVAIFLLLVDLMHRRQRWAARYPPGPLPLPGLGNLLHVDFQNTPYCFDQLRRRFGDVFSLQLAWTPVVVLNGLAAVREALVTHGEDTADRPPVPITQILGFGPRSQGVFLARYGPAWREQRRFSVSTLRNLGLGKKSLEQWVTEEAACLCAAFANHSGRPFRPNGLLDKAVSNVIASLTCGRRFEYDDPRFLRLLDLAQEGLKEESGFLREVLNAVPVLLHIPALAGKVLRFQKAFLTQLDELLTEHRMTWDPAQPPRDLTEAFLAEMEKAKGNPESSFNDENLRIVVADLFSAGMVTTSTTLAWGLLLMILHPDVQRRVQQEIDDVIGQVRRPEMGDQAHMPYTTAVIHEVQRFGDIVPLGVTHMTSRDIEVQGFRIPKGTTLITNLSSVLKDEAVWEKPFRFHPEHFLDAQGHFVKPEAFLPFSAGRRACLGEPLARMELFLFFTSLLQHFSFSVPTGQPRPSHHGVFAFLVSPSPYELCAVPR

Turning to `O=C(c1cnccn1)N1CCC[C@@]2(CCN(Cc3nccs3)C2)C1`, the Potency was > 11.4 µM (inactive) in [1] and > 46 µM (inactive) in assay [6]. Moreover, the results for the activity change, negative = inhibition in assay [2], in [4] and in [10] were -10.4% (inactive), 8.21% (inactive) and 4.59% (inactive), respectively. Besides, the Potency entry in assay [3], in assay [8], in assay [9] and in [11] was “inactive” in each case. In [5], the activity, negative = inhibition is -0.706% (inactive). Besides, the call in assay [7] was inactive. In addition, the max response came to 14.2% in assay [10] (setting [14]) and 20.9% in assay [10] (setting [15]).
Take `O=C(c1ccncc1)N1CCC2(CC1)CN(C(c1ccccc1)c1ccccc1)C2`: the Potency is > 11.4 µM (inactive) in [1]; 15.8 µM (active) in assay [3]; > 46 µM (inactive) in [6]; 3.98 µM (active) in assay [9]; 0.0251 µM (active) in [13]. In addition, the activity change, negative = inhibition in assay [2] is 4.62% (inactive); in assay [4] it was 16.7% (inactive); in assay [10] it was 4.23% (inactive). Further, in [5], the activity, negative = inhibition is -10.1% (inactive). Besides, in assay [7], the outcome was inactive. For the same compound, the Potency entry in assay [8], in assay [12] and in assay [11] was “inactive” throughout. The max response is -4.87% in [10] (setting [14]) and 3.6% in [10] (setting [15]).
Take `Cn1cccc1C(=O)N1CCC2(CC1)CCN(c1ccc(-c3ccccc3)cc1)CC2`: the Potency is > 11.4 µM (inactive) in assay [1], 20 µM (active) in [3], > 46 µM (inactive) in [6] and 15.8 µM (active) in [9]. For the same compound, the activity change, negative = inhibition was -19.9% (inactive) in assay [2], 11.4% (inactive) in assay [4] and -6.03% (inactive) in [10]. Moreover, the activity, negative = inhibition in assay [5] was -10.4% (inactive). The result in assay [7] was inactive. In addition, the Potency entry in assay [8] and in [11] was “inactive” in each case. The figures for the max response in [10] (setting [14]) and in assay [10] (setting [15]) were -2.01% and -7.47%, respectively.
For `COc1ccc(NC(=O)N2CCCC3(CCN(C(=O)c4cnccn4)CC3)C2)cc1`, the Potency in assay [1] is > 11.4 µM (inactive); in assay [6] it was > 46 µM (inactive). For the same compound, the activity change, negative = inhibition was -0.971% (inactive) in assay [2], 1.32% (inactive) in assay [4] and 4.77% (inactive) in assay [10]. In addition, the Potency result in assay [3], in assay [8], in [9] and in assay [11] was “inactive” each time. The activity, negative = inhibition in assay [5] is -7.92% (inactive). Also, the call in assay [7] was inactive. The max response in assay [10] (setting [14]) was found to be 1.78%; in assay [10] (setting [15]), 8.5%.
`COc1ccc(NC(=O)N2CC[C@@]3(CCCN(C(=O)c4cccn4C)C3)C2)cc1`: the values for the Potency in assay [1] and in assay [6] were > 11.4 µM (inactive) and > 46 µM (inactive), respectively. Besides, the results for the activity change, negative = inhibition in assay [2], in assay [4] and in [10] were -0.362% (inactive), 4.79% (inactive) and 2.71% (inactive), respectively. Moreover, the Potency result in assay [3], in assay [8], in assay [9] and in assay [11] was “inactive” throughout. In addition, the activity, negative = inhibition in assay [5] is 8.48% (inactive). Moreover, the call in assay [7] was inactive. The max response in assay [10] (setting [14]) was 12%; in [10] (setting [15]), 14.4%.
`COc1ccc(NC(=O)N2CCC3(CC2)CCN(C(=O)c2csnn2)CC3)cc1`: the Potency in [1] was > 11.4 µM (inactive); in [3], 6.31 µM (active); in assay [6], > 46 µM (inactive). The activity change, negative = inhibition in [2] is -4.35% (inactive); in assay [4] it was 3.59% (inactive); in assay [10] it was 8.17% (inactive). For the same compound, in [5], the activity, negative = inhibition is -12% (inactive). Moreover, the call in assay [7] was inactive. The Potency entry in assay [8], in assay [9] and in assay [11] was “inactive” each time. The max response in assay [10] (setting [14]) came to 17.2%; in [10] (setting [15]), 29.5%.
With `O=C(c1cc(C(F)(F)F)cc(C(F)(F)F)c1)N1CCC[C@@]2(CCN(Cc3nccs3)C2)C1`, the Potency in assay [1] is > 11.4 µM (inactive); in assay [3], 20 µM (active); in assay [6], > 46 µM (inactive); in [12], 3.16 µM (active). The figures for the activity change, negative = inhibition in assay [2], in assay [4] and in assay [10] were 4.84% (inactive), -21.5% (inactive) and 1.58% (inactive), respectively. In addition, the activity, negative = inhibition in assay [5] was -3.68% (inactive). For the same compound, the result in [7] was inactive. In addition, the Potency entry in assay [8], in [9] and in [11] was “inactive” each time. Besides, the max response was found to be 26% in assay [10] (setting [14]) and 28.9% in assay [10] (setting [15]).
